These results are taken from PubChem BioAssay (NCI).

About 83,000 compounds went through this panel and 20% of them were active in at least one assay; those are over-represented in the sample as a whole.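 Results are percent growth after 48 hours of single-concentration exposure. 100 means growth as in untreated cells, lower positive values show inhibition; negative values down to -100 show cell death.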 A number with no mark means an inactive call. The source made the active and inactive calls. The calls were made as follows: active = growth percent below 10; inactive = the rest.

Assay in all cases: NCI-60 one-dose screen, 48 h (100 = growth as untreated, 0 = no growth, -100 = all killed)
What all share (conditions): 10 µM unless noted

Test [1] relates to NCI-H23 lung.
In test [2] the test system is NCI-H226 lung.
Test [3] concerns NCI-H322M lung.
Test [4] deals with HOP-62 NSCLC.
Test [5] relates to NCI-H460 lung.
Test [6] relates to NCI-H522 lung.
Test [7] deals with A549/ATCC NSCLC.
Test [8] concerns 786-0 renal.
The test system of test [9] is DU-145 prostate.
Test [10] relates to K-562 leukemia.
Test [11] deals with MALME-3M melanoma.
Test [12] deals with MDA-MB-231 breast.
The subject of test [13] is RXF 393 renal.
The subject of test [14] is SF-268 CNS.
In test [15] the test system is SF-295 CNS.
In test [16] the test system is SF-539 CNS.
In test [17] the test system is UACC-257 melanoma.
Test [18] relates to M14 melanoma.
The subject of test [19] is COLO 205 colon.

Regarding `O=C(Cc1ccc(/C=C/C(=O)c2ncc[nH]2)cc1)Nc1ccc(S(F)(F)(F)(F)F)cc1`, the growth in test [1] was 68.5%; in [2] it was 93.7%; in [3], 95%; in test [4] it was 93.8%; in [5] it was 98.2%; in [6], 65.8%. For the same compound, the growth in test [7] is 76.7%; in [8], 88.5%; in [9], 78.5%; in [10], 17.8%; in test [11], 88%; in test [12], 70.4%. Further, the growth in test [13] is 94.7%; in test [14], 80%; in test [15], 80.8%; in test [16], 93.2%; in test [17] it was 103%; in test [18] it was 67.7%.
Turning to `Nc1nc(=S)c2ncn(C3OC(COC(=O)c4ccc(Cl)cc4)C(OC(=O)c4ccc(Cl)cc4)C3OC(=O)c3ccc(Cl)cc3)c2[nH]1` (configuration not stated), the growth in test [1] was 91.9%; in [2], 86.9%; in test [3] it was 97.8%; in test [4], 106%; in [5], 91.1%; in [6], 86.8%. Also, the growth is 98% in [7]; 84.4% in [8]; 123% in test [19]; 105% in [9]; 102% in [11]; 88% in [12]. In addition, the growth is 90.4% in test [14], 114% in test [15], 89.9% in test [16] and 99.4% in test [18].
For `CCOC(=O)C1=C(C)NC(=O)NC1c1cc(=O)oc2ccc(C)cc12` (configuration not stated), the growth is 96.9% in [1]; 93.4% in [2]; 98.6% in test [3]; 105% in [4]; 108% in test [5]; 81.5% in test [6]. The growth in [7] was 97.6%; in [8], 102%; in [19], 105%; in [9], 104%; in test [10], 103%; in test [11], 99%. In addition, the growth is 106% in test [12]; 101% in test [14]; 96.9% in [15]; 102% in test [16]; 102% in test [18].
Consider `O=C(NCCO)Nc1ccc(-c2nc(N3CCOCC3)c3cccn3n2)cc1`, for which the growth was 18.2% in test [1]; 6.97% (active) in [2]; 18% in test [3]; -0.0166% (active) in test [4]; 8.21% (active) in [5]; 10.1% in [6]. In addition, the growth in [7] was 2.7% (active); in [8] it was -5.56% (active); in test [19], -7.82% (active); in [9], 11.4%; in [10] it was 34.4%; in test [12], 4.2% (active). Further, the growth in test [13] is -33.9% (active); in [14] it was 11.1%; in test [15] it was -23.3% (active); in test [16], 0.904% (active); in [18], 6.09% (active).
For the compound `COc1ccc(-c2cnc(-c3ccc(Cl)cc3)[nH]2)cc1OC`, the growth in test [1] was 99.2%; in test [2], 88.3%; in [3], 120%; in test [4] it was 94.3%; in test [5] it was 100%; in test [6] it was 105%. The growth was 105% in test [7]; 100% in [8]; 98.7% in test [19]; 78.7% in [9]; 115% in test [10]; 155% in test [11]. The growth is 78.6% in test [12]; 91.6% in test [13]; 78% in test [14]; 111% in test [15]; 95.6% in test [16]; 119% in test [17]. In addition, the growth in test [18] was 115%.
For the compound `CC[C@H](Nc1ncnc2nc[nH]c12)c1nc2cccc(F)c2c(=O)n1-c1ccccc1`, the growth in test [1] was 93%; in test [2], 93.3%; in test [3], 42.9%; in [4] it was 75.6%; in test [5], 79.9%; in test [6], 22.4%. Moreover, the growth in [7] was 43.2%; in test [8] it was 37.5%; in test [19], 96.1%; in [9] it was 62.4%; in test [10] it was 83.6%; in test [11], 88.9%. Besides, the growth in [12] was 89.1%; in test [13], 2.02% (active); in [14] it was 71%; in test [15] it was 57.9%; in [16], 102%; in [17] it was 39.9%. In [18], the growth was 85.3%.
Take `C=CC(=O)Nc1cc2c(Nc3ccc(F)c(Cl)c3)ncnc2cc1C#CC(C)(C)N1CCN(C)CC1`: the growth was -88.9% (active) in test [1]; -97.4% (active) in test [2]; -86% (active) in [3]; -88.3% (active) in test [4]; -77% (active) in [5]; -73.7% (active) in test [6]. The growth in [7] was -82% (active); in [8], -96.3% (active); in test [19], -71.7% (active); in test [9], -98.9% (active); in test [10], -30.7% (active); in test [11], -85.3% (active). Further, the growth in [12] is -90.1% (active); in test [13], -98.6% (active); in test [14], -94.3% (active); in [15], -97.4% (active); in test [16], -100% (active); in [17], -86.2% (active). For the same compound, the growth in [18] is -90% (active).
As for `CCN1CCN(Cc2ccc(Cc3ncc(F)c(-c4cc(F)c5nc(C)n(C(C)C)c5c4)n3)nc2)CC1`, the growth is 44.3% in test [1]; 34.3% in [2]; 29.3% in [3]; 44.4% in test [4]; -56.1% (active) in [5]; 69% in test [6]. Also, the growth was 28.5% in [7]; 46.4% in test [8]; 16% in test [19]; 60.4% in test [9]; -29.2% (active) in [10]; 65.9% in [11]. Moreover, the growth in test [12] is 53.4%; in test [13] it was -28.2% (active); in test [14], 54.4%; in [15], 64.9%; in test [16], 59.8%; in test [17], 52.8%. In addition, in [18], the growth is 45.2%.
For `CC(C)OP(=O)(CCC(=O)c1c[nH]c2ccccc12)OC(C)C`, the growth in [1] is 96.8%; in test [2] it was 94%; in test [3], 103%; in test [4], 88.1%; in [5] it was 114%; in test [6], 86.9%. Also, the growth in test [7] is 68.7%; in test [8], 109%; in test [19] it was 103%; in [9], 116%; in test [10] it was 95.6%; in [11], 97.2%. The growth in [12] is 106%; in test [13], 114%; in test [14], 101%; in test [15], 104%; in [16] it was 97.4%; in test [18], 98.4%.
